Assay outcomes: PubChem BioAssay, National Center for Advancing Translational Sciences (NCATS)
MCF10A rereplic = A quantitative high throughput screen for small molecules that induce DNA re-replication in MCF 10a normal breast cells. hit rate 2.9% among 350,000. MCF 10A DNA re-replication, Hoechst nuclear intensity, 48 h. Potency, µM (top dose mostly 46.1 µM), for inactives: at the highest dose activity, positive = re-replication, most hits filed as activators. AID 624296, 2012; also: % of control where 0% means no effect; nearly all actives have a fitted effect of over 50% in size
KB-3-1 tox = qHTS assay for MDR1-selective chemotherapeutics: Primary screen using the parental adenocarcinoma cell KB-3-1. KB-3-1 viability, CellTiter-Glo ATP luminescence, 72 h. Potency, µM (highest dose often 46.1 µM), hits mostly cytotoxic. hit rate 1.4% among 400,000; also: % is scaled to controls: 0 for no effect and ±100 for the full control effect; nearly all actives have a fitted effect of over 60% in size
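Screening of KB-3-1 cells (DMEM, 10% FBS, phenol-red free) ran from lowest to highest compound concentration; after 72 h at 37 °C viability was read luminescently and curves fitted.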
KB-V1 MDR tox = qHTS assay for MDR1-selective chemotherapeutics: Primary screen using the drug-selected MDR subline cells KB-V1 | KB-V1 MDR cells viability, CellTiter-Glo, 72 h | hit rate 3.4% among 400,000 | Potency, µM (titrated, usually from 46.1 µM), most hits filed as cytotoxic; also: % is scaled to controls: 0 for no effect and ±100 for the full control effect; nearly all actives have a fitted effect of over 60% in size
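Drug-selected KB-V1 cells, grown in DMEM lacking phenol red with 10% FBS, receive compound titrations; after three days at 37 degrees C, surviving cell ATP is quantified by CellTiter-Glo luminescence and responses normalized and curve-fitted.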
HT1080 IDH1KD tx = qHTS for induction of synthetic lethality in tumor cells producing 2HG: qHTS for the HT-1080-IDH1KD cell line; HT-1080 IDH1 knockdown viability, ATP luminescence, 48 h; Potency, µM (highest dose often 46.1 µM), for inactives: at the highest dose activity, negative = toxicity, actives largely listed as cytotoxic; hit rate 2% among 360,000; AID 686971, 2013;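 also: 0% = DMSO wells and -100% = cell-free medium wells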
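Assay cells: HT-1080 with IDH1 knockdown, 750 per well, RPMI/5% FBS. Exposure: 48 h at 37 °C following 2 h pre-incubation. Read: CellTiter-Glo luminescence; fitted concentration-response, curve class assigned.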
SW480 rereplic = A quantitative high throughput screen for small molecules that induce DNA re-replication in SW480 colon adenocarcinoma cells. SW480 DNA re-replication, Hoechst DNA content imaging, 48 h. Potency, µM (top dose mostly 46.1 µM), for the others: at the highest dose re-replication activation, actives largely listed as activators. hit rate 1.8% among 340,000. AID 624297, 2012; also: % of control where 0% means no effect; nearly all actives have a fitted effect of over 55% in size
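Quantitative HTS format with DMSO vehicle controls; 48 hr drug incubation at 37 C, then 40 min Hoechst staining and scanning imager measurement at 405 nm excitation.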
HT1080NT lethal = qHTS for induction of synthetic lethality in tumor cells producing 2HG: qHTS for the HT-1080-NT fibrosarcoma cell line. HT-1080-NT fibrosarcoma viability, CellTiter-Glo ATP luminescence, 48 h. Potency, µM (series often up to 46.1 µM), for the others: at the top dose activity, negative = less viability, actives largely listed as cytotoxic. hit rate 1.6% among 360,000. AID 686970, 2013;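 also: NT is the 2HG producing partner of a matched IDH1 knockdown line; 0% = DMSO-treated cells and -100% = media-only wells without cells; nearly all actives have a fitted effect of over 55% in size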
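Luminescent CellTiter-Glo readout after 48 hours of compound exposure at 37 degrees C defined viability of HT-1080-NT cells. Activity was normalized to DMSO wells and cell-free media wells; concentration-response curves were fitted and assigned curve classes.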
An asterisk follows results filed as active; i = inactive; ? = inconclusive; . = not tested or not shown. Compounds with a hit are over-represented: about 8% of the library has one in this group of screens. Calls follow the shape of the dose curve; as a rule, active = well fitted curve in the direction sought with a large enough effect; inconclusive = small, poorly fitted or top-dose-only effect, or another doubt; inactive = no such curve, though single readings can be large; an effect the other way counts as inactive or inconclusive. Potency is read from the fitted curve at half-maximal effect.

SMILES | MCF10A rereplic | KB-3-1 tox | KB-V1 MDR tox | HT1080 IDH1KD tx | SW480 rereplic | HT1080NT lethal
CC(C)c1ccc(N2C=Nc3ccc(C(C)C)cc3C2)cc1 | ? | ? | i | 23µM* | 7% | ?
Cc1cc(C)cc(NC(=O)c2ccc([N+](=O)[O-])o2)c1 | 3.3µM* | ? | 13µM* | 16µM* | ? | ?
Cc1c(CCOC(=O)c2ccccc2)sc[n+]1CC(=O)c1ccc(Br)cc1 | 23% | ? | 7.3µM* | ? | 5% | ?
CN(C)C(=O)CSc1nc2ccccc2n1CC(=O)N1CCN(c2ccccc2)CC1 | 18% | i | i | 5% | ? | 6%
COCCCNC(=O)c1cnc2c(-c3ccc(F)cc3)c(C)nn2c1C | . | i | i | . | . | .
CNC(=O)c1nnsc1S(=O)c1ccc(Cl)cc1 (stereo not given) | 2.3µM* | ? | i | 23µM* | ? | 15µM*
CCN1CCN(S(=O)(=O)c2cc3c(cc2Cl)NC(=O)CO3)CC1 | 3% | i | i | 4% | -15% | 1%
FC(F)(F)c1ccccc1NC(=S)NN=C1CCCCCC1 | ? | ? | ? | 18µM* | 12µM* | 13µM*
COc1ccc(O)c(/C=N/NC(=O)CCC(=O)Nc2cccc(C)c2)c1 | ? | i | ? | ? | 5.8µM* | ?
O=C(NCc1ccc(F)cc1)c1ccc2c(O)c(S(=O)(=O)c3ccccc3)c(=O)[nH]c2c1 | . | i | i | . | . | .
COc1cccc(N2CCN(C(=O)CCCCCNc3nc(=S)[nH]c4ccccc34)CC2)c1 | 28% | i | 10µM* | ? | ? | -19%
C=CCn1c(N)c(C(=O)Nc2ccc(C)c(C)c2)c2nc3ccccc3nc21 | ? | i | i | -19% | 27% | -12%
CCCCCCNc1ccc(/C=C/c2ccnc3ccccc23)cc1 | . | i | ? | . | . | .
Cc1cccc(Nc2nc(-c3ccc4c(c3)OCCO4)cs2)c1 | 14µM* | ? | i | -25% | 7.3µM* | -10%
CC1(C(=O)Nc2ccc(Cl)c(C(F)(F)F)c2)Cc2c(-c3cccc(C(N)=O)c3)ccnc2O1 (stereo not given) | . | i | ? | ? | . | 23µM*
COc1ccc(OC)c(Nc2cc3ccccc3c(=O)[nH]2)c1 | 16µM* | 4.1µM* | 23µM* | 18µM* | 21µM* | ?
CCOC(=O)c1c(NC(=O)CSc2nnnn2-c2ccccc2)sc2c1CC(C)(C)NC2(C)C | ? | i | i | 23µM* | ? | ?
CCCCOC(=O)C1=C(C)Nc2ncnn2C1c1ccc(OCC)c(OC)c1 (stereo not given) | 0% | i | 4.6µM* | 7% | 0% | 7%
Cc1ccc(C)c(N(CC(=O)Nc2ccc(-c3nc4ccc(C)cc4s3)cc2)S(C)(=O)=O)c1 | ? | i | ? | -25% | ? | -11%
CC(/C=N/n1cnnc1)=C\c1ccccc1 | 1% | 5.2µM* | 1.8µM* | 16% | -3% | 12%
COC(=O)c1ccc(NC(=O)COc2coc(CN3CCc4ccccc43)cc2=O)cc1 | -1% | i | i | 9% | -1% | 7%
COC(C[C@@H](O)C[C@H](O)[C@@H](C)OCc1ccccc1)OC | 23% | i | ? | 13% | 1% | 12%
COC(=O)N/N=C/c1cn(Cc2c(Cl)cccc2Cl)c2ccccc12 | -40% | i | 16µM* | -7% | -41% | -2%
CC[C@]12c3[nH]c4ccc(Cl)cc4c3CCN1C(=O)[C@@H](CC(=O)NC/C=C(\C)CCC=C(C)C)C[C@@H]2C(=O)N1CCN(C(=O)c2ccco2)CC1 | ? | i | i | 15µM* | 9% | ?
c1ccc(OCc2nnc3ccc(-c4ccccc4)nn23)cc1 | . | i | i | . | . | .
SMILES | MCF10A rereplic | KB-3-1 tox | KB-V1 MDR tox | HT1080 IDH1KD tx | SW480 rereplic | HT1080NT lethal
COc1ccc(-c2noc(Cn3cc(S(=O)(=O)N4CCCC4)ccc3=O)n2)cc1 | -2% | i | 5.8µM* | 3% | -1% | 1%
COc1ccc(CN(C(C)=O)c2cccc(C)c2C)cc1 | ? | ? | ? | ? | ? | 16µM*
Cc1ccc(C(=O)Nc2nc(C(N)C(C)C)cs2)cc1 (stereo not given) | . | i | i | 3% | . | -22%
CC(=O)c1ccc(N2CCN(C(=O)c3ccccc3SCC(=O)NCc3ccco3)CC2)c(F)c1 | 1% | i | 21µM* | -7% | -8% | -8%
Cn1ccnc1Sc1cc(NCCCO)c([N+](=O)[O-])c2nonc12 | 18µM* | i | i | ? | 8% | 4.1µM*
CCNC(=O)C1CCN(c2nnc(C)c3c(C)n(-c4ccc(OC)cc4)nc23)CC1 | . | i | ? | . | . | .
CS(=O)(=O)Nc1ccc(C2=NN(C(=O)c3ccco3)C(c3ccccc3)C2)cc1 (stereo not given) | -42% | i | 16µM* | -13% | -82% | -1%
COC(=O)c1ccc(NC(=O)CN(c2cccc(C(F)(F)F)c2)S(C)(=O)=O)cc1 | . | i | i | . | . | .
COc1ccc2[nH]c(=O)cc(C(=O)O)c2c1 | -37% | i | i | 5% | 9% | 8%
CC(C)CNS(=O)(=O)c1ccc(CCC(=O)Nc2cc(Cl)ccc2Oc2ccccc2)cc1 | 16% | ? | i | -41% | 7.3µM* | -25%
COc1cc(NCc2ccc3nc(N)nc(N)c3c2C)cc(OC)c1OC | 21% | . | . | . | 18% | .
CCC1(C)NC(c2ccc3c(c2)OCO3)=CC(c2ccccc2O)N1 (stereo not given) | . | ? | i | . | . | .
COc1ccc(/C=N/Nc2cc(C)nc(-n3nc(C)cc3C)n2)cc1 | ? | ? | i | ? | ? | ?
